These results are taken from PubChem BioAssay (Tox21).

Calls of active or inactive are those of the source. Where a call stands in place of a potency, no number is given. Calls follow the shape of the full dose curve.

In the assay the target is Gonadotropin-releasing hormone receptor (Homo sapiens) (UniProt P30968). Kind of assay: Human gonadotropin-releasing hormone receptor (GnRHR) small molecule agonists, calcium flux assay in GnRHR-HEK293 cells (AID 1920063). Also: nearly all actives have a fitted effect of over 35% in size. The conditions noted are these: calcium flux fluorescence, agonist mode; series mostly up to 57.6 µM. An excerpt: National Center for Advancing Translational Sciences [NCATS]
Gonadotropin-releasing hormone receptor (Homo sapiens), sequence (P30968 whole entry, looked up): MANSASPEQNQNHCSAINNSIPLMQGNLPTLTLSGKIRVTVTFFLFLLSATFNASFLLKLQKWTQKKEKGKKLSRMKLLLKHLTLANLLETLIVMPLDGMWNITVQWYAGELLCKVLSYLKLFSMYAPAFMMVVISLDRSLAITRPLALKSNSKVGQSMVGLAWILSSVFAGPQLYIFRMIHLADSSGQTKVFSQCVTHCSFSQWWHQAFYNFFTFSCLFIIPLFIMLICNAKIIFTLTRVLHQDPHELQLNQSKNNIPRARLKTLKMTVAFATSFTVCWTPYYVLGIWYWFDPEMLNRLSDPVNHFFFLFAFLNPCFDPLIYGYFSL
Division of Preclinical Innovation [DPI]
U.S. Environmental Protection Agency [EPA]
National Institutes of Environmental Health Sciences [NIEHS]
National Toxicology Program [NTP]
U.S. Food and Drug Administration [FDA]
Gonadotropin-releasing hormone receptor (GnRHR) is a G-protein-coupled receptor (GPCR) and acts (through phospholipase C) to increase intracellular inositol trisphosphate and then release intracellular calcium stores. Cell-based GnRHR-Hek293 calcium influx assay is using HEK293 cells that have been genetically engineered to express the human GnRHR, which activity can be measured by calcium signaling. A compound/drug can activate (agonist) GnRHR that can be monitored by levels of intracellular calcium.
GnRHR-HEK293 cells developed by Codex Corp contain human GnRHR reporter gene, which was stably integrated into HEK 293 cells. The compound activation can be detected by fluorescence intensity via calcium flux assay. This cell line has been used to screen the Tox21 10K compound library to identify GnRHR agonists.
GnRHR-Hek293 cells were dispensed at 1500cells/4uL/well in 1536-well black wall/clear bottom plates using a multidrop dispenser. After the assay plates were incubated at a 37 C/5% CO2 incubator for 18 hours, 4 uL of Calcium Dye Solution was added to each well. The plates were incubated at 37 C for 1 hour. For agonist mode, 23 nL of compounds dissolved in DMSO, positive controls or DMSO only was transferred to the assay plate by a pin tool station. The fluorescence intensity in the plates was measured using FDSS 7000EX kinetic plate reader with a filter set of Ex/Em=480/540 for 3 min at 1 sec intervals. Each test compound was measured at 15 concentrations and in triplicates.
For orientation: Calcium flux is commonly read through the fluorescence of an indicator in the cells.
Turning to `C/C=C/c1ccc(OCC)c(O)c1`, the Potency result was “inactive”. Under `CC(O)CO` (stereo not given) stands “inactive”; under `O=C1CCC(N2C(=O)c3ccccc3C2=O)C(=O)N1` (stereo not given), “inactive”.

Consider `C[C@H]1C[C@@H]2[C@H]([C@@H](O)C[C@@]3(C)[C@H]2CC[C@]3(O)C(=O)CO)[C@@]2(C)C=CC(=O)C=C12`, for which the Potency result was “inactive”. Regarding `Cc1cccc(C(=O)O)c1`, the Potency entry was “inactive”. As for `O=c1[nH]cc(F)c(=O)[nH]1`, the Potency result was “inactive”. As for `C=C(C)C(=O)OCCCCCCCCCCCC`, the entry is “inactive”; as for `COc1ccc(CN(CCN(C)C)c2ccccn2)cc1`, “inactive”; as for `O=Cc1ccc(CO)o1`, “inactive”. As for `CCCCCC1=CCCC1=O`, the entry is “inactive”; as for `CC(C)CC(C)CC(O)CC(C)C` (stereo not given), “inactive”.

Take `CC(C)(C)c1cccc(C(C)(C)C)c1O`: the Potency result is “inactive”.

`CCCCCCCCCCCCc1ccccc1`: the Potency entry is “inactive”. `Brc1cc(Oc2cc(Br)c(Br)c(Br)c2Br)c(Br)c(Br)c1Br`: the Potency entry was “inactive”.

On to `CCCCCCCCCCCCCCCC(=O)OC(C)C`, for which the Potency result was “inactive”.

In the case of `Oc1cccc(O)c1`, the Potency entry is “inactive”. Under `C[C@]12C=CC(=O)C=C1CC[C@@H]1[C@@H]2C(=O)C[C@@]2(C)[C@H]1CC[C@]2(O)C(=O)CO` stands “inactive”; under `OB(O)O`, “inactive”; under `CCOc1ccc(NC(=O)CC(C)O)cc1` (stereo not given), “inactive”. On to `c1ccc2c(c1)ccc1ccccc12`, for which the Potency result was “inactive”.

With `Cc1ccccc1C(OCCN(C)C)c1ccccc1` (stereo not given), the Potency result is “inactive”. In the case of `CC1=NN(c2ccccc2)C(=O)C1`, the Potency entry was “inactive”. Regarding `CC(C)(C)[C@@H](O)[C@@H](Cc1ccc(Cl)cc1)n1cncn1`, the Potency result was “inactive”. Under `Cc1cccc(Nc2cc(Cl)nc(SCC(=O)O)n2)c1C` stands “inactive”; under `C=CCCCCCCCCC(=O)O`, “inactive”. Regarding `COCC(C)N` (stereo not given), the Potency result was “inactive”. As to `CC(C)Cc1ccccc1`, the Potency entry was “inactive”. Under `COc1cc([C@@H]2c3cc4c(cc3[C@H](O)[C@H]3COC(=O)[C@H]23)OCO4)cc(OC)c1OC` stands “inactive”; under `CCCCOCCO`, “inactive”. As for `COC(=O)C1CCC(C(=O)OC)CC1` (stereo not given), the entry is “inactive”; as for `COC(=O)/C=C\C(=O)OC`, “inactive”; as for `NC(CO)(CO)CO`, “inactive”.

As to `C[C@@H](O)[C@H]1C(=O)N2C(C(=O)O)=C(S[C@@H]3CN[C@H](C(=O)N(C)C)C3)[C@H](C)[C@H]12`, the Potency result is “inactive”.

As for `CN(C)CCN(Cc1cccs1)c1ccccn1`, the Potency entry was “inactive”.

`COc1ccc2[nH]cc(CCNC(C)=O)c2c1`: the Potency entry was “inactive”. With `C=CC(=O)OCCC(=O)O`, the Potency result was “inactive”. Regarding `OCCCc1ccccc1`, the Potency entry was “inactive”.

In the case of `O=c1[nH]nnc2ccccc12`, the Potency entry was “inactive”. Regarding `O=[N+]([O-])c1ccccc1C(F)(F)F`, the Potency result was “inactive”. Turning to `C1N2CN3CN1CN(C2)C3`, the Potency result is “inactive”.
